Screens (PubChem)
RGS4 inh – blocks human RGS4-accelerated GTP hydrolysis | P49798 | Transcreener GDP fluorescence polarization, RGS4-accelerated GTP hydrolysis | AID 504845 | 390,000 compounds, 0.039% hits | Potency, µM (highest dose often 114 µM), most hits filed as inhibitors; note: nearly all actives have a fitted effect of over 75% in size
Target sequence (P49798 whole entry, looked up): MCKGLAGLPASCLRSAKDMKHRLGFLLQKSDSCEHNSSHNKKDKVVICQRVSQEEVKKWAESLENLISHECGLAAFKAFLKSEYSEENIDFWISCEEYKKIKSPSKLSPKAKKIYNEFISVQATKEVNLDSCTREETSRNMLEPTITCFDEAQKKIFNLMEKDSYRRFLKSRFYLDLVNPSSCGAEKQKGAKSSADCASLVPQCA
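MLSMR compounds (23 nl, pin-transferred) preincubated 10 min at room temperature with a 500nM (2x) first reagent, then RGS4 at 900nM (2x) plus Transcreener GDP mix added; fluorescence polarization (620/688 nm) read before and after 90 min at 30 °C.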
TSHR antagonist – human thyrotropin receptor antagonism. AID 504810. activity change, negative = inhibition, % at 11.5 µM. TSHR-expressing cells, TSH-stimulated cAMP HTRF, 2 h; active compounds read low. 330,000 compounds, 0.2% hits. P16473;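 active = activity change below a set negative limit, meaning inhibition stronger than a set level, cut at about -70% in these data; inconclusive = activity change between two set negative limits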
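Read-out is FRET at 665 nm (cryptate excitation 337 nm) from a cryptate-tagged anti-cAMP antibody, competed by cell cAMP against cAMP-d2. Compounds are tested on freshly harvested TSHR cells challenged with 4nM TSH (EC80) for 2 hours at 37 deg C.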
LDHA block – LDHA (human) enzyme inhibition. activity change, % (values are at about 110 or 230 µM). AID 1347041. 480,000 compounds, 0.15% hits. purified LDHA, NADH/diaphorase-resazurin fluorescence; active compounds read low; in the data active = activity change below about -30%; inconclusive = mostly about -25% to -30%
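Resorufin fluorescence (ex540/em590), read at 0 and 20 min after diaphorase/resazurin addition, reports the NADH left after a 5 min room-temperature reaction of 2 nM human LDH5 with 0.06 mM NADH and 0.2 mM pyruvate.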
Glioma ERSR ind – inducers of ER stress response in human glioma cells; U87-MG GRP78 promoter luciferase reporter, 16 h; Potency, µM, usual class: activators; 420,000 compounds, 0.02% hits; AID 602332; note: series mostly up to about 76 µM; nearly all actives have a fitted effect of over 35% in size
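ERSR induction read as luciferase luminescence (Bright-Glo, 10 min at room temperature) in stably transfected human U87-MG glioma cells exposed to compounds for 16 h, using GRP78 as sensor.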
pAkt inh – Akt phosphorylation inhibition; AID 651550; Neuro2A IGF-stimulated pAkt S473 HTRF, 20 min; active compounds read low; 360,000 compounds, 0.32% hits; activity change, % for hits at 50 µM; in the data active = activity change below about -80%; inconclusive = mostly about -51% to -80%
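Neuro2A cells in DMEM with 0.5% FBS, overnight at 37 deg C, given compound at single 50 µM final, then IGF (6 nM final) for 20 min at 37 deg C. Lysed; phospho-Akt Ser473 by HTRF after 24 h, 665/615 ratio.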
TCR act – T cell receptor activation | primary human leukocytes, anti-CD3, IL-2 HTRF, 48 h | Potency, µM (highest dose often 9.22 µM), hits mostly activators | 330,000 tested, under 10 active | AID 504894
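Primary human leukocytes receive a-CD3 beads and test compound and are incubated 48 hr. Secreted IL-2 is then assayed by HTRF, measuring 665nm acceptor emission after 320nm excitation of the europium donor.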
Numbers stand for hits; n = inactive; u = inconclusive; x = no result shown; ! = a repeat was not active. Rows were chosen to be rich in hits. Some 0.55% of all compounds tested hit in one or more screens of this group. Unless noted, calls come from the whole dose curve; as a rule, active = well fitted curve in the direction sought with a large enough effect; inconclusive = small, poorly fitted or top-dose-only effect, or another doubt; inactive = no such curve, though single readings can be large; an effect the other way counts as inactive or inconclusive.

SMILES	RGS4 inh	TSHR antagonist	LDHA block	Glioma ERSR ind	pAkt inh	TCR act
Cc1nn(CCc2nc(-c3ccccc3)cs2)c2[nH]c(=O)cc(C(F)(F)F)c12	x	x	n	x	x	x
C[C@@H](N)C(=O)O	21µM!	x	x	n	x	x
COc1ccc(NC2=NCC(=O)N2Cc2cccs2)cc1	n	n	n	n	x	n
Cc1cc(NCCCn2ccnc2)n2nc(C)c(-c3ccccc3)c2n1	n	n	n	n	n	n
CS(=O)(=O)N(CCc1ccccc1)CC(=O)NCc1cccnc1	n	n	n	n	-108%	n
O=C(CN1CCN(S(=O)(=O)c2ccccc2F)CC1)N1CCc2ccccc2C1	n	n	-47	n	n	n
Cc1ccccc1Nc1nc(CSc2nnnn2C2CC2)cs1	x	x	n	x	x	x
CN1CCN(S(=O)(=O)c2ccc(NC(=O)c3cccs3)cc2)CC1	n	x	n	n	-102%	n
O=C(CCc1ccc(O)c(O)c1)N/N=C/c1ccc2c(c1)OCO2	n	n	n	22µM	n	n
CN=c1scc(-c2ccccc2)n1C	x	x	n	x	x	x
O=C(Cn1c(SCC(=O)Nc2ccc(F)cc2)nc2ccccc21)NCc1ccccc1Cl	n	x	-32.4	n	x	x
COc1ccc(-c2cc(=O)c3cc(OC(=O)C(C)(C)C)ccc3o2)cc1	x	x	-32	x	x	x
Cn1c(-c2ccccc2)csc1=N	x	x	-49	x	x	x
COc1cccc(CNCc2ccco2)c1	x	x	n	x	x	x
CCOc1cc(C(=O)Nc2ccc(N3CCCC3)c(Cl)c2)cc(OCC)c1OCC	x	x	n	x	x	x
O=C(O)/C=C\C(=O)Nc1ccc(Oc2ccccc2)cc1	n	n	n	n	n	n
CC(C)COC(=S)Nc1ccccc1	n	n	n	n	-108%	n
COc1ccc2nc(N3CCC(C)CC3)c(C#N)cc2c1	n	n	n	n	-102.8%	n
O=C(NCC1CCCN(C(=O)c2cccc(C(F)(F)F)c2)C1)c1ccc(F)cc1 (stereo not given)	n	-132	n	n	n	n
O=S(=O)(c1cccs1)N1CCN(C/C=C/c2ccccc2)CC1	u	n	n	n	-118%	n
CCNc1nc(C23CC4CC(CC(C4)C2)C3)cs1	n	-73.2	n	n	n	n
Cc1ccc(-c2nc3ccccc3s2)cc1S(=O)(=O)N1CCOCC1	n	n	n	n	-90%	x
CN(C)C(=O)CCS(=O)(=O)Cc1coc(-c2ccc(F)cc2)n1	x	x	-34	x	x	x
Clc1ccc(CSc2nnc([C@@H]3CCCN3)o2)cc1Cl	n	n	n	n	-106.2%	n
Cc1ccc(C)c(N2CCN(C(=O)C3CCN(c4nnc(-n5c(C)ccc5C)s4)CC3)CC2)c1	x	x	n	x	x	x
SMILES	RGS4 inh	TSHR antagonist	LDHA block	Glioma ERSR ind	pAkt inh	TCR act
CCCn1c(SCc2cc(=O)oc3c(C)c(C)ccc23)n[nH]c1=O	x	x	n	x	x	x
CCOc1ccc(NC(=O)CN2CCN(CC(=O)c3ccc(OCC)cc3)CC2)cc1	u	n	n	n	n	n
O=C(Nc1cc([N+](=O)[O-])ccc1O)c1cccc([N+](=O)[O-])c1	n	n	n	n	n	n
CCOC(=O)c1ccc(NC(=O)CC2C(=O)OCCN2CC)cc1 (stereo not given)	n	n	n	n	n	n
Nc1ccc(C2CCCc3nonc32)c2nonc12 (stereo not given)	n	n	n	n	-113%	n
O=C(O)/C=C/C(=O)Nc1ccc(C2(c3ccc(NC(=O)/C=C/C(=O)O)cc3)c3ccccc3-c3ccccc32)cc1	u	-85.9	n	n	n	n
N#Cc1c(N2CCN(C(=O)C(=O)NCCc3ccccc3)CC2)nc(-c2ccco2)c2c1CCCC2	x	x	n	x	x	x
COc1ccc(N2C(=O)CC(Cc3ccccc3OC)C2=O)cc1 (stereo not given)	n	n	n	n	n	n
CCCn1c(=O)c2ccc(C(=O)NCC(C)C)cc2n2c(SCc3ccc(F)cc3)nnc12	x	x	-34	x	x	x
C=CCNC(=O)c1ccccc1NC(=O)c1ccc(Cl)c(S(=O)(=O)Nc2ccccc2)c1	n	n	n	n	-88%	x
